Results published in the supplement of paper PMC4466140.

Molecular target: AgAbp1
Experiment: SPOT peptide array binding signal intensity (averaged, normalized) (arbitrary units (background-subtracted, floor 0; scale differs between SH3 domains)); higher = stronger binding of the SH3 domain to the peptide
Procedure, shortened: (§1)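 GST-fused SH3 domains, from four yeast species, were produced in E. coli BL21(DE3) and captured on glutathione Sepharose. Membranes of cellulose carrying synthetic 15-mer peptides, in which cysteines had been replaced by serines, were exposed to each domain at 10 μg/ml overnight at 4°C in TBS-based blocking buffer. After anti-GST antibody, an HRP anti-mouse secondary and luminol, spots were imaged and quantified using Genespotter. Binding signal is normalized and background-subtracted spot intensity, averaged over replicates, in arbitrary units that differ between domains.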

Row | Binder | SPOT peptide array binding signal intensity
1 | YVRRRPRVRLEPLLS | 116

Molecular target: AgBbc1
Experiment: as above
Procedure, shortened: as §1

Row | Binder | SPOT peptide array binding signal intensity
2 | YVRRRPRVRLEPLLS | 30.5

Molecular target: AgBem1-D1
Experiment: as above
Procedure, shortened: as §1

Row | Binder | SPOT peptide array binding signal intensity
3 | YVRRRPRVRLEPLLS | 62.5

Molecular target: AgBzz1-D1
Experiment: as above
Procedure, shortened: as §1

Row | Binder | SPOT peptide array binding signal intensity
4 | YVRRRPRVRLEPLLS | 152

Molecular target: AgBzz1-D2
Experiment: as above
Procedure, shortened: as §1

Row | Binder | SPOT peptide array binding signal intensity
5 | YVRRRPRVRLEPLLS | 91.5

Molecular target: AgCyk3
Experiment: as above
Procedure, shortened: as §1

Row | Binder | SPOT peptide array binding signal intensity
6 | YVRRRPRVRLEPLLS | 6.5

Molecular target: AgFus1
Experiment: as above
Procedure, shortened: as §1

Row | Binder | SPOT peptide array binding signal intensity
7 | YVRRRPRVRLEPLLS | 928

Molecular target: AgHof1
Experiment: as above
Procedure, shortened: as §1

Row | Binder | SPOT peptide array binding signal intensity
8 | YVRRRPRVRLEPLLS | 35

Molecular target: AgHse1
Experiment: as above
Procedure, shortened: as §1

Row | Binder | SPOT peptide array binding signal intensity
9 | YVRRRPRVRLEPLLS | 936

Molecular target: AgLsb1
Experiment: as above
Procedure, shortened: as §1

Row | Binder | SPOT peptide array binding signal intensity
10 | YVRRRPRVRLEPLLS | 17.2

Molecular target: AgLsb4
Experiment: as above
Procedure, shortened: as §1

Row | Binder | SPOT peptide array binding signal intensity
11 | YVRRRPRVRLEPLLS | 138

Molecular target: AgMyo5
Experiment: as above
Procedure, shortened: as §1

Row | Binder | SPOT peptide array binding signal intensity
12 | YVRRRPRVRLEPLLS | 6

Molecular target: AgNbp2
Experiment: as above
Procedure, shortened: as §1

Row | Binder | SPOT peptide array binding signal intensity
13 | YVRRRPRVRLEPLLS | 424

Molecular target: AgRvs167
Experiment: as above
Procedure, shortened: as §1

Row | Binder | SPOT peptide array binding signal intensity
14 | YVRRRPRVRLEPLLS | 14.1

Molecular target: AgSho1
Experiment: as above
Procedure, shortened: as §1

Row | Binder | SPOT peptide array binding signal intensity
15 | YVRRRPRVRLEPLLS | 263

Molecular target: AgSla1-D1-D2
Experiment: as above
Procedure, shortened: as §1

Row | Binder | SPOT peptide array binding signal intensity
16 | YVRRRPRVRLEPLLS | 258

Molecular target: AgSla1-D3
Experiment: as above
Procedure, shortened: as §1

Row | Binder | SPOT peptide array binding signal intensity
17 | YVRRRPRVRLEPLLS | 15.8

Molecular target: CaAbp1-D1
Experiment: as above
Procedure, shortened: as §1

Row | Binder | SPOT peptide array binding signal intensity
18 | YVRRRPRVRLEPLLS | 603

Molecular target: CaAbp1-D2
Experiment: as above
Procedure, shortened: as §1

Row | Binder | SPOT peptide array binding signal intensity
19 | YVRRRPRVRLEPLLS | 652

Molecular target: CaBbc1
Experiment: as above
Procedure, shortened: as §1

Row | Binder | SPOT peptide array binding signal intensity
20 | YVRRRPRVRLEPLLS | 150

Molecular target: CaBem1-D1
Experiment: as above
Procedure, shortened: as §1

Row | Binder | SPOT peptide array binding signal intensity
21 | YVRRRPRVRLEPLLS | 81.5

Molecular target: CaBzz1-D1
Experiment: as above
Procedure, shortened: as §1

Row | Binder | SPOT peptide array binding signal intensity
22 | YVRRRPRVRLEPLLS | 184

Molecular target: CaBzz1-D2
Experiment: as above
Procedure, shortened: as §1

Row | Binder | SPOT peptide array binding signal intensity
23 | YVRRRPRVRLEPLLS | 108

Molecular target: CaCyk3
Experiment: as above
Procedure, shortened: as §1

Row | Binder | SPOT peptide array binding signal intensity
24 | YVRRRPRVRLEPLLS | 45.5

Molecular target: CaFus1
Experiment: as above
Procedure, shortened: as §1

Row | Binder | SPOT peptide array binding signal intensity
25 | YVRRRPRVRLEPLLS | 589

Molecular target: CaHof1
Experiment: as above
Procedure, shortened: as §1

Row | Binder | SPOT peptide array binding signal intensity
26 | YVRRRPRVRLEPLLS | 0.75

Molecular target: CaHse1
Experiment: as above
Procedure, shortened: as §1

Row | Binder | SPOT peptide array binding signal intensity
27 | YVRRRPRVRLEPLLS | 107

Molecular target: CaLsb1
Experiment: as above
Procedure, shortened: as §1

Row | Binder | SPOT peptide array binding signal intensity
28 | YVRRRPRVRLEPLLS | 0.75

Molecular target: CaLsb4
Experiment: as above
Procedure, shortened: as §1

Row | Binder | SPOT peptide array binding signal intensity
29 | YVRRRPRVRLEPLLS | 164

Molecular target: CaMyo5
Experiment: as above
Procedure, shortened: as §1

Row | Binder | SPOT peptide array binding signal intensity
30 | YVRRRPRVRLEPLLS | 8.25

Molecular target: CaNbp2
Experiment: as above
Procedure, shortened: as §1

Row | Binder | SPOT peptide array binding signal intensity
31 | YVRRRPRVRLEPLLS | 887

Molecular target: CaRvs167
Experiment: as above
Procedure, shortened: as §1

Row | Binder | SPOT peptide array binding signal intensity
32 | YVRRRPRVRLEPLLS | 23.8

Molecular target: CaRvs167-3
Experiment: as above
Procedure, shortened: as §1

Row | Binder | SPOT peptide array binding signal intensity
33 | YVRRRPRVRLEPLLS | 82.6

Molecular target: CaSho1
Experiment: as above
Procedure, shortened: as §1

Row | Binder | SPOT peptide array binding signal intensity
34 | YVRRRPRVRLEPLLS | 898

Molecular target: CaSla1-D1-D2
Experiment: as above
Procedure, shortened: as §1

Row | Binder | SPOT peptide array binding signal intensity
35 | YVRRRPRVRLEPLLS | 114

Molecular target: CaSla1-D3
Experiment: as above
Procedure, shortened: as §1

Row | Binder | SPOT peptide array binding signal intensity
36 | YVRRRPRVRLEPLLS | 5.25

Molecular target: ScAbp1
Experiment: as above
Procedure, shortened: as §1

Row | Binder | SPOT peptide array binding signal intensity
37 | YVRRRPRVRLEPLLS | 128

Molecular target: ScBbc1
Experiment: as above
Procedure, shortened: as §1

Row | Binder | SPOT peptide array binding signal intensity
38 | YVRRRPRVRLEPLLS | 24.8

Molecular target: ScBem1-D1
Experiment: as above
Procedure, shortened: as §1

Row | Binder | SPOT peptide array binding signal intensity
39 | YVRRRPRVRLEPLLS | 46.5

Molecular target: ScBzz1-D1
Experiment: as above
Procedure, shortened: as §1

Row | Binder | SPOT peptide array binding signal intensity
40 | YVRRRPRVRLEPLLS | 58.5

Molecular target: ScBzz1-D2
Experiment: as above
Procedure, shortened: as §1

Row | Binder | SPOT peptide array binding signal intensity
41 | YVRRRPRVRLEPLLS | 117

Molecular target: ScCyk3
Experiment: as above
Procedure, shortened: as §1

Row | Binder | SPOT peptide array binding signal intensity
42 | YVRRRPRVRLEPLLS | 79.5

Molecular target: ScFus1
Experiment: as above
Procedure, shortened: as §1

Row | Binder | SPOT peptide array binding signal intensity
43 | YVRRRPRVRLEPLLS | 706

Molecular target: ScHof1
Experiment: as above
Procedure, shortened: as §1

Row | Binder | SPOT peptide array binding signal intensity
44 | YVRRRPRVRLEPLLS | 0.5

Molecular target: ScHse1
Experiment: as above
Procedure, shortened: as §1

Row | Binder | SPOT peptide array binding signal intensity
45 | YVRRRPRVRLEPLLS | 2260

Molecular target: ScLsb1
Experiment: as above
Procedure, shortened: as §1

Row | Binder | SPOT peptide array binding signal intensity
46 | YVRRRPRVRLEPLLS | 22.5

Molecular target: ScLsb2
Experiment: as above
Procedure, shortened: as §1

Row | Binder | SPOT peptide array binding signal intensity
47 | YVRRRPRVRLEPLLS | 8

Molecular target: ScLsb3
Experiment: as above
Procedure, shortened: as §1

Row | Binder | SPOT peptide array binding signal intensity
48 | YVRRRPRVRLEPLLS | 558

Molecular target: ScLsb4
Experiment: as above
Procedure, shortened: as §1

Row | Binder | SPOT peptide array binding signal intensity
49 | YVRRRPRVRLEPLLS | 29.5

Molecular target: ScMyo3
Experiment: as above
Procedure, shortened: as §1

Row | Binder | SPOT peptide array binding signal intensity
50 | YVRRRPRVRLEPLLS | 6.25

Molecular target: ScMyo5
Experiment: as above
Procedure, shortened: as §1

Row | Binder | SPOT peptide array binding signal intensity
51 | YVRRRPRVRLEPLLS | 3

Molecular target: ScNbp2
Experiment: as above
Procedure, shortened: as §1

Row | Binder | SPOT peptide array binding signal intensity
52 | YVRRRPRVRLEPLLS | 548

Molecular target: ScPex13
Experiment: as above
Procedure, shortened: as §1

Row | Binder | SPOT peptide array binding signal intensity
53 | YVRRRPRVRLEPLLS | 18.2

Molecular target: ScRvs167
Experiment: as above
Procedure, shortened: as §1

Row | Binder | SPOT peptide array binding signal intensity
54 | YVRRRPRVRLEPLLS | 30.8

Molecular target: ScSho1
Experiment: as above
Procedure, shortened: as §1

Row | Binder | SPOT peptide array binding signal intensity
55 | YVRRRPRVRLEPLLS | 1070

Molecular target: ScSla1-D1-D2
Experiment: as above
Procedure, shortened: as §1

Row | Binder | SPOT peptide array binding signal intensity
56 | YVRRRPRVRLEPLLS | 309

Molecular target: ScSla1-D3
Experiment: as above
Procedure, shortened: as §1

Row | Binder | SPOT peptide array binding signal intensity
57 | YVRRRPRVRLEPLLS | 29.9

Molecular target: SpAbp1-D1
Experiment: as above
Procedure, shortened: as §1

Row | Binder | SPOT peptide array binding signal intensity
58 | YVRRRPRVRLEPLLS | 252

Molecular target: SpBbc1
Experiment: as above
Procedure, shortened: as §1

Row | Binder | SPOT peptide array binding signal intensity
59 | YVRRRPRVRLEPLLS | 23.2

Molecular target: SpBzz1-D1
Experiment: as above
Procedure, shortened: as §1

Row | Binder | SPOT peptide array binding signal intensity
60 | YVRRRPRVRLEPLLS | 125

Molecular target: SpBzz1-D2
Experiment: as above
Procedure, shortened: as §1

Row | Binder | SPOT peptide array binding signal intensity
61 | YVRRRPRVRLEPLLS | 4.62

Molecular target: SpCyk3
Experiment: as above
Procedure, shortened: as §1

Row | Binder | SPOT peptide array binding signal intensity
62 | YVRRRPRVRLEPLLS | 2

Molecular target: SpHof1
Experiment: as above
Procedure, shortened: as §1

Row | Binder | SPOT peptide array binding signal intensity
63 | YVRRRPRVRLEPLLS | 97.6

Molecular target: SpHof1-2
Experiment: as above
Procedure, shortened: as §1

Row | Binder | SPOT peptide array binding signal intensity
64 | YVRRRPRVRLEPLLS | 29.5

Molecular target: SpHof1-3
Experiment: as above
Procedure, shortened: as §1

Row | Binder | SPOT peptide array binding signal intensity
65 | YVRRRPRVRLEPLLS | 256

Molecular target: SpHse1
Experiment: as above
Procedure, shortened: as §1

Row | Binder | SPOT peptide array binding signal intensity
66 | YVRRRPRVRLEPLLS | 834

Molecular target: SpLsb1
Experiment: as above
Procedure, shortened: as §1

Row | Binder | SPOT peptide array binding signal intensity
67 | YVRRRPRVRLEPLLS | 7.88

Molecular target: SpLsb4
Experiment: as above
Procedure, shortened: as §1

Row | Binder | SPOT peptide array binding signal intensity
68 | YVRRRPRVRLEPLLS | 254

Molecular target: SpMyo1
Experiment: as above
Procedure, shortened: as §1

Row | Binder | SPOT peptide array binding signal intensity
69 | YVRRRPRVRLEPLLS | 5.25

Molecular target: SpNbp2
Experiment: as above
Procedure, shortened: as §1

Row | Binder | SPOT peptide array binding signal intensity
70 | YVRRRPRVRLEPLLS | 673

Molecular target: SpPex13
Experiment: as above
Procedure, shortened: as §1

Row | Binder | SPOT peptide array binding signal intensity
71 | YVRRRPRVRLEPLLS | 61.8

Molecular target: SpRvs167
Experiment: as above
Procedure, shortened: as §1

Row | Binder | SPOT peptide array binding signal intensity
72 | YVRRRPRVRLEPLLS | 23

Molecular target: SpSla1-D1-D2
Experiment: as above
Procedure, shortened: as §1

Row | Binder | SPOT peptide array binding signal intensity
73 | YVRRRPRVRLEPLLS | 9

Molecular target: SpSla1-D3
Experiment: as above
Procedure, shortened: as §1

Row | Binder | SPOT peptide array binding signal intensity
74 | YVRRRPRVRLEPLLS | 87
